Consider 36 compounds from PubChem BioAssay.

Structures are written as SMILES.

Test system in one assay: not listed separately
Put plainly: probe aInhba binding on compound microarray – biochemical, small-molecule microarray, 635/667 nm fluorescence, primary screen (AID 1148).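 Also: score merges 667nm spot fluorescence with signal-to-noise for antibody binding to printed compounds.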 The following applies: higher = more signal.
With `O=C1[C@H]2[C@H]3[C@H](O)[C@H](O)CC(=NOC[C@@H](O)COCc4ccco4)[C@@H]3CC[C@H]2C(=O)N1c1cccc(Oc2ccccc2)c1`, the composite z-score was -0.0986.

In turn, `COC(=O)[C@@H]1CC[C@H](C)[C@@H](c2ccc(Br)cc2)N1C[C@@H](O)CN=[N+]=[N-]` showed a composite z-score of -0.224.

`CCOC(=O)[C@H](Cc1ccccc1)NC(=O)CCC1CC(OC(=O)NCc2cccc3ccccc23)CC2(CCCC(COC(=O)NCC3CCCCC3)O2)O1` (stereo not given in full) registered a composite z-score of 0.0155.

`C#CCCCON=C1[C@H]2CCn3c(=O)n([C@@H](CC)c4ccccc4)c(=O)n3[C@H]2[C@H](O)[C@@H]2O[C@H]12`: the composite z-score is -0.045.

The compound `C[C@@H]1C=CCC(=O)OC[C@H](C)C(=O)N[C@@H](Cc2ccccc2)C(=O)OC1` yielded a composite z-score of -0.0736.

`Cc1ccc2[nH]c3nc(CCCn4ccnc4-c4ccccc4)nnc3c2c1` yielded a composite z-score of 0.157.

Regarding `CC(CCN1CCc2nc(-c3ccccc3)c(-c3ccccc3)cc2C1)=NO[C@@H](C)c1cc(-c2c(C)cc(C)cc2C)no1`, the composite z-score was -0.159.

Compound `O=C1[C@H]2CCn3c(=O)n(Cc4cc5c(cc4Cl)OCO5)c(=O)n3[C@H]2[C@H](O)[C@@H]2O[C@H]12` registered a composite z-score of -0.215.

For `CCCNC(=O)OC[C@H]1O[C@H](CCON=C[C@@H](NS(=O)(=O)c2ccc(C)cc2)[C@H](C)C=CCC(=O)OC)C=C[C@@H]1Oc1ccc(OC)cc1`, the composite z-score came to 0.316.

Consider `CCN1C(=O)[C@H]2[C@H]3[C@H](O)[C@H](O)CC(=NOCC[C@@H]4C=C[C@H](OC(C)=O)[C@@H](COC(C)=O)O4)[C@@H]3CC[C@H]2C1=O`, for which the composite z-score is -0.109.

Take `COc1ccc(O[C@H]2C=C[C@@H](c3ccccc3)O[C@@H]2COC(=O)CCC(C)=NOC[C@@H](O)COCc2ccco2)cc1`: the composite z-score was -0.443.

As for `CC(C)[C@@H](OCc1ccccc1)[C@H](C)C=NOC[C@@H](O)[C@H]1O[C@@H]2OC(C)(C)O[C@@H]2[C@H]1O`, the composite z-score is -0.0695.

`O=C1C2=CC[C@H]3C(=O)N(Cc4ccccc4)C(=O)[C@H]3[C@H]2[C@H](O)[C@@H]2O[C@H]12` yielded a composite z-score of -0.128.

`COC(=O)[C@H](C)NC(=O)CCC1CC(OC(=O)NCc2ccc3c(c2)OCO3)CC2(CCCC(COC(=O)NCc3ccccc3)O2)O1` (stereo not given in full) yielded a composite z-score of -0.0136.

Regarding `CC(C)CON=C1C[C@@H](O)[C@@H](O)[C@@H]2[C@@H]3C(=O)N(Cc4ccccc4)C(=O)[C@@H]3CC[C@H]12`, the composite z-score was -0.212.

In turn, `O=C1[C@H]2[C@H]3[C@H](O)[C@H](O)CC(=NO[C@@H]4O[C@H](CO)[C@@H](O)[C@H](O)[C@H]4O)[C@H]3CC[C@H]2C(=O)N1c1ccc(F)cc1F` registered a composite z-score of -0.0774.

In turn, `CC(=O)OC[C@H]1O[C@@H](ON=C2[C@H]3CCn4c(=O)n(-c5ccccc5)c(=O)n4[C@H]3[C@H](O)[C@@H]3O[C@H]23)[C@H](OC(C)=O)[C@@H](OC(C)=O)[C@@H]1OC(C)=O` gave a composite z-score of 0.0282.

In turn, `C#CCCCON=C1C[C@@H](O)[C@@H](O)[C@@H]2[C@@H]3C(=O)N([C@@H](C)c4ccccc4)C(=O)[C@@H]3CC[C@@H]12` came in with a composite z-score of -0.239.

For the compound `O=C1[C@H]2[C@H]3[C@H](O)[C@H](O)CC(=NOC[C@@H](O)COCc4ccco4)[C@@H]3CC[C@H]2C(=O)N1C1CCCCC1`, the composite z-score is -0.195.

Compound `C[C@]12CCC3c4ccc(OCC5CO5)cc4CCC3C1CC[C@@H]2O` (stereo not given in full) gave a composite z-score of 0.0561.

As to `CCOC(=O)CCN1C(=O)[C@H]2[C@H]3[C@H](O)[C@H](O)CC(=NO[C@@H]4O[C@H](CO)[C@@H](O)[C@H](O)[C@H]4O)[C@H]3CC[C@H]2C1=O`, the composite z-score was -0.05.

On to `C=CCOCC1CN2[C@@H](CC[C@@H](C)[C@@H]2c2ccc(Br)cc2)C(=O)O1` (stereo not given in full), for which the composite z-score is -0.367.

`CO[C@H]1COC(=O)[C@H](C)COC(=O)[C@@H](OCc2ccccc2)C=C[C@@H]1C` gave a composite z-score of -0.273.

Regarding `CC(C)=NOC(C)CN1CCCc2nc(C)c(C)cc21` (stereo not given), the composite z-score is 0.0074.

The target of a further assay is Torsin-1A (Homo sapiens) (UniProt O14656). Kind of assay: TOR1A wild-type binding on microarray – cell lysate, small-molecule microarray, lysate, 635/667 nm, primary screen (AID 1149). The following applies: COS7 hTOR1A-WT lysate, 635 nm fluorescence, higher = more signal.
Sequence of Torsin-1A (Homo sapiens) (O14656 whole entry, looked up): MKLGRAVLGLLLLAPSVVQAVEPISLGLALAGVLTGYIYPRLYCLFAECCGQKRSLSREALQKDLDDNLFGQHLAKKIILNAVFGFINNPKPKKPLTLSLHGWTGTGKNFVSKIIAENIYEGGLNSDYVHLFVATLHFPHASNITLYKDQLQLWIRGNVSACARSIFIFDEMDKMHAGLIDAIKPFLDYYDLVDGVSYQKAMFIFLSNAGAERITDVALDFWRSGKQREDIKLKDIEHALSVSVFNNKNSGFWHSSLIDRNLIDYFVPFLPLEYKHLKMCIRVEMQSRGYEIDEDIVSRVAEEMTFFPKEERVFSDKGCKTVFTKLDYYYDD
Compound `COC(=O)CC=C[C@@H](C)[C@@H](C=NOC(C)CN1CCCCc2nc(C)c(C)cc21)OC` (stereo not given in full) registered a composite z-score of 3.19.

Compound `CCOC(=O)[C@H](CC(C)C)NC(=O)CCC1CC(OC(=O)NCc2ccc3c(c2)OCO3)CC2(CCCC(COC(=O)NCCc3ccc(Cl)cc3)O2)O1` (stereo not given in full) returned a composite z-score of -0.157.

`CC(CCN1CCc2nc(-c3ccccc3)c(-c3ccccc3)cc2C1)=NO[C@H](C)c1cn([C@H](CO)Cc2ccccc2)nn1` showed a composite z-score of 0.824.

Consider `CC(CCC(=O)OC[C@H]1O[C@H](C#Cc2ccccc2)C=C[C@@H]1Oc1ccc(C)cc1)=NO[C@H](C)c1cn([C@@H]2COC[C@H]2O)nn1`, for which the composite z-score was 0.587.

As for `CC(CCN1CCc2nc(-c3ccccc3)c(-c3ccccc3)cc2C1)=NOC(C)CN1CCCc2nc(C)c(C)cc21` (stereo not given), the composite z-score came out at 0.373.

Consider `CCC1=NOC(CCC2CC(OC(=O)NCc3cccc4c3OCO4)CC3(CCCC(COC(=O)NCCc4ccc(Cl)cc4)O3)O2)C1` (stereo not given), for which the composite z-score amounted to 0.217.

For `CCOC(=O)CCN1C(=O)[C@H]2[C@@H]3C(=CC[C@H]2C1=O)C(=O)[C@H]1O[C@H]1[C@H]3O`, the composite z-score was -0.47.

Consider `CON=C(C)CCC(=O)OC[C@H]1O[C@H](C#Cc2ccccc2)C=C[C@@H]1Oc1ccc(C)cc1`, for which the composite z-score was found to be 0.552.

On to `Cc1cc2c(nc1C)CCCCN2CC(O)CN1CCCc2nc(-c3ccc(Br)cc3)ccc21` (stereo not given), for which the composite z-score was 0.0636.

Compound `COC(=O)[C@H](C)NC(=O)CCC1CC(OC(=O)NCc2cccc3ccccc23)CC2(CCCC(COC(=O)NCCc3ccccc3OC)O2)O1` (stereo not given in full) displayed a composite z-score of 0.475.

The compound `CC#CCOCCC=C1c2ccccc2[C@@H](OC)[C@@H]1C` showed a composite z-score of 0.147.

For `CCO[C@H](c1cc(OC)cc([N+](=O)[O-])c1OC)[C@H](C)[C@@H](OC)[C@H](C)C=CCC(=O)OC`, the composite z-score was 0.388.

In the case of `O=C1[C@H]2[C@H]3[C@H](O)[C@H](O)CC(=NOC[C@@H](O)COCc4ccco4)[C@@H]3CC[C@H]2C(=O)N1c1cccc(Oc2ccccc2)c1`, the composite z-score was 0.419.

For the compound `COC(=O)[C@@H]1CC[C@H](C)[C@@H](c2ccc(Br)cc2)N1C[C@@H](O)CN=[N+]=[N-]`, the composite z-score was 0.54.

`CCOC(=O)[C@H](Cc1ccccc1)NC(=O)CCC1CC(OC(=O)NCc2cccc3ccccc23)CC2(CCCC(COC(=O)NCC3CCCCC3)O2)O1` (stereo not given in full) returned a composite z-score of 0.156.

Compound `C#CCCCON=C1[C@H]2CCn3c(=O)n([C@@H](CC)c4ccccc4)c(=O)n3[C@H]2[C@H](O)[C@@H]2O[C@H]12` returned a composite z-score of -0.0784.

As to `C[C@@H]1C=CCC(=O)OC[C@H](C)C(=O)N[C@@H](Cc2ccccc2)C(=O)OC1`, the composite z-score worked out at 0.519.

As to `Cc1ccc2[nH]c3nc(CCCn4ccnc4-c4ccccc4)nnc3c2c1`, the composite z-score was 0.443.

Compound `CC(CCN1CCc2nc(-c3ccccc3)c(-c3ccccc3)cc2C1)=NO[C@@H](C)c1cc(-c2c(C)cc(C)cc2C)no1` yielded a composite z-score of 0.199.

Take `O=C1[C@H]2CCn3c(=O)n(Cc4cc5c(cc4Cl)OCO5)c(=O)n3[C@H]2[C@H](O)[C@@H]2O[C@H]12`: the composite z-score is -0.22.

`CCCNC(=O)OC[C@H]1O[C@H](CCON=C[C@@H](NS(=O)(=O)c2ccc(C)cc2)[C@H](C)C=CCC(=O)OC)C=C[C@@H]1Oc1ccc(OC)cc1` came in with a composite z-score of 0.0067.

For the compound `CCN1C(=O)[C@H]2[C@H]3[C@H](O)[C@H](O)CC(=NOCC[C@@H]4C=C[C@H](OC(C)=O)[C@@H](COC(C)=O)O4)[C@@H]3CC[C@H]2C1=O`, the composite z-score came to 0.014.

Turning to `COc1ccc(O[C@H]2C=C[C@@H](c3ccccc3)O[C@@H]2COC(=O)CCC(C)=NOC[C@@H](O)COCc2ccco2)cc1`, the composite z-score is -6.12.

In the case of `CC(C)[C@@H](OCc1ccccc1)[C@H](C)C=NOC[C@@H](O)[C@H]1O[C@@H]2OC(C)(C)O[C@@H]2[C@H]1O`, the composite z-score stood at 0.298.

`O=C1C2=CC[C@H]3C(=O)N(Cc4ccccc4)C(=O)[C@H]3[C@H]2[C@H](O)[C@@H]2O[C@H]12` showed a composite z-score of 0.367.

Consider `COC(=O)[C@H](C)NC(=O)CCC1CC(OC(=O)NCc2ccc3c(c2)OCO3)CC2(CCCC(COC(=O)NCc3ccccc3)O2)O1` (stereo not given in full), for which the composite z-score amounted to 0.283.

Turning to `CC(C)CON=C1C[C@@H](O)[C@@H](O)[C@@H]2[C@@H]3C(=O)N(Cc4ccccc4)C(=O)[C@@H]3CC[C@H]12`, the composite z-score stood at 0.0783.

Consider `O=C1[C@H]2[C@H]3[C@H](O)[C@H](O)CC(=NO[C@@H]4O[C@H](CO)[C@@H](O)[C@H](O)[C@H]4O)[C@H]3CC[C@H]2C(=O)N1c1ccc(F)cc1F`, for which the composite z-score came to 0.835.

In turn, `CC(=O)OC[C@H]1O[C@@H](ON=C2[C@H]3CCn4c(=O)n(-c5ccccc5)c(=O)n4[C@H]3[C@H](O)[C@@H]3O[C@H]23)[C@H](OC(C)=O)[C@@H](OC(C)=O)[C@@H]1OC(C)=O` had a composite z-score of 0.0264.

Turning to `C#CCCCON=C1C[C@@H](O)[C@@H](O)[C@@H]2[C@@H]3C(=O)N([C@@H](C)c4ccccc4)C(=O)[C@@H]3CC[C@@H]12`, the composite z-score was -0.281.

As to `O=C1[C@H]2[C@H]3[C@H](O)[C@H](O)CC(=NOC[C@@H](O)COCc4ccco4)[C@@H]3CC[C@H]2C(=O)N1C1CCCCC1`, the composite z-score was determined as 3.38.

Take `C[C@]12CCC3c4ccc(OCC5CO5)cc4CCC3C1CC[C@@H]2O` (stereo not given in full): the composite z-score was 0.114.

Take `CCOC(=O)CCN1C(=O)[C@H]2[C@H]3[C@H](O)[C@H](O)CC(=NO[C@@H]4O[C@H](CO)[C@@H](O)[C@H](O)[C@H]4O)[C@H]3CC[C@H]2C1=O`: the composite z-score came out at 0.629.

The compound `C=CCOCC1CN2[C@@H](CC[C@@H](C)[C@@H]2c2ccc(Br)cc2)C(=O)O1` (stereo not given in full) gave a composite z-score of 0.318.

The compound `CO[C@H]1COC(=O)[C@H](C)COC(=O)[C@@H](OCc2ccccc2)C=C[C@@H]1C` had a composite z-score of 0.489.

Consider `CC(C)=NOC(C)CN1CCCc2nc(C)c(C)cc21` (stereo not given), for which the composite z-score is 0.111.
